# Activity calls are given as the source filed them.
# Experiments:
# [1] = binders of probe aFSTL3 on microarray, primary screen, stem cell growth factor project, biochemical, small-molecule microarray, fluorescence 635/667 (AID 1064); conditions: higher = more signal;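 further: measures binding of the biotinylated anti-FSTL3 antibody to printed compounds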
# [2] = binders from COS7 lysate, DM2A8 probe, primary screen, torsin A project, cell lysate, small-molecule microarray, fluorescence 635/667 (AID 1065); conditions: higher = more signal, COS7 lysate expressing mutant human TOR1A
# [3] = binders of probe aFGF2 on microarray, primary screen, stem cell growth factor project, biochemical, small-molecule microarray, fluorescence 635/667 (AID 1067); conditions: higher = more signal;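 further: measures binding of biotinylated aFGF2 protein to printed compounds on slides; z-score merges feature fluorescence and signal-to-noise across triplicate slides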
# [4] = binders of probe aFGF10 on microarray, primary screen, stem cell growth factor project, biochemical, small-molecule microarray, fluorescence 635/667 (AID 1071); conditions: higher = more signal;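 further: score merges 667 nm spot intensity and signal to noise from triplicate slides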
# [5] = biological target: Neurogenic locus notch homolog protein 2 (Homo sapiens) (UniProt Q04721); assay: Notch2 binders on small-molecule microarrays, primary screen, biochemical, small-molecule microarray, 635 nm fluorescence, stem cell growth factors (AID 1073); conditions: Notch2 binding, higher = more signal
# [6] = biological target: Pro-neuregulin-1, membrane-bound isoform (Homo sapiens) (UniProt Q02297); assay: NRG1 binders on small-molecule microarrays, primary screen, psychiatric disease protein project, biochemical, small-molecule microarray, fluorescence 635/667 (AID 1075); conditions: NRG1 binding, 635 nm fluorescence, higher = more signal;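 further: score combines 667 nm spot fluorescence with signal to noise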
# [7] = system: Neuregulin-1 EGF-like domain; assay: binders of neuregulin-1 EGF-like domain, primary screen, biochemical, small-molecule microarray, 635 nm fluorescence (AID 1081); conditions: small-molecule microarray binding, higher = more signal;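 further: binding of the protein to compounds printed on small-molecule microarray slides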
# [8] = FRG1 promoter luciferase signal modulators, primary screen, FRG1 inhibition for FSHD, cell-based, C2C12 myotubes, firefly/Renilla luciferase, luminescence (AID 1084); conditions: higher = more signal, called active from +8 up or from −8 down
# [9] = binders of probe aFST on microarray, primary screen, stem cell growth factor project, biochemical, small-molecule microarray, fluorescence 635/667 (AID 1086); conditions: higher = more signal;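 further: score merges 667 nm fluorescence with signal-to-noise of each printed compound spot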
# [10] = binders of probe aHhip on microarray, primary screen, stem cell growth factor project, biochemical, small-molecule microarray, fluorescence 635/667 (AID 1087); conditions: higher = more signal;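 further: score merges spot fluorescence at 667nm with spot signal to noise ratio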
# [11] = system: PRMT1 (protein arginine N-methyltransferase 1); assay: PRMT1 binders on small-molecule microarrays, primary screen, biochemical, small-molecule microarray, 635 nm fluorescence (AID 1088); conditions: small-molecule microarray binding, higher = more signal;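 further: binding of Prmt1 protein to compounds spotted on small-molecule microarray slides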
# [12] = yeast growth modulation, basal conditions, primary screen, YJM789 clinical isolate, OD600, 24 h (AID 1089);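 further: growth of clinical yeast isolate S. cerevisiae YJM 789 seeded 1000 cells per well; test concentration not given here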; conditions: S. cerevisiae YJM789 growth, higher = more signal, called active from +8 up or from −8 down
# [13] = fission yeast growth modulation, primary screen, strain 972, OD600, 24 h, no modulator (AID 1090);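 further: basal condition with compound alone and no growth modifier present; test concentration not given here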; conditions: S. pombe 972 growth, higher = more signal, called active from +8 up or from −8 down
# [14] = S. cerevisiae growth modulation with rapamycin, primary screen, strain BY4716, OD600, 96 h (AID 1091); conditions: higher = more signal, called active from +8 up or from −8 down; further: test concentration not given here
# [15] = biological target: Torsin-1A-interacting protein 2 (Homo sapiens) (UniProt Q8NFQ8); assay: LULL1 binders on small-molecule microarray, primary screen, cell lysate, human LULL1 lysate, 635/667 nm fluorescence (AID 1092); conditions: hLULL1 lysate binding, 635 nm fluorescence, higher = more signal;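 further: probe is lysate of COS7 cells overexpressing human LULL1; score merges per-feature 667 nm fluorescence with signal-to-noise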
# [16] = E. coli growth modulation, two-sided OD650, primary screen, E. coli filamentation project, strain DRC41, 24 h (AID 1093); conditions: OD650, 24 h, higher = more signal, called active from +8 up or from −8 down;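 further: MC1000 strain lacking acrAB efflux and sulA so SOS filamentation is blocked; test concentration not given here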
# [17] = small-molecule microarray binders of probe aLefty2, primary screen, biochemical, biotinylated probe, 635/667 nm fluorescence (AID 1094); conditions: higher = more signal;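 further: score merges spot fluorescence near 667 nm with spot signal-to-noise ratio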
# [18] = system: Noggin (protein binding on small-molecule microarray); assay: Noggin binders on small-molecule microarray, primary screen, biochemical, 635/667 nm fluorescence (AID 1095); conditions: 635 nm fluorescence, higher = more signal;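 further: score merges 667 nm feature fluorescence with signal to noise over triplicate slides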
# [19] = biological target: Neurogenic locus notch homolog protein 3 (Homo sapiens) (UniProt Q9UM47); assay: NOTCH3 binders on small-molecule microarray, primary screen, biochemical, 635/667 nm fluorescence (AID 1096); conditions: NOTCH3 binding, 635 nm fluorescence, higher = more signal
# [20] = small-molecule microarray binders of probe aEGFR, primary screen, biochemical, biotinylated probe, 635/667 nm fluorescence (AID 1097); conditions: higher = more signal;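 further: probe is a biotinylated anti-EGFR antibody binding compounds printed on slides; score combines fluorescence near 667 nm and signal to noise of each spot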
# Chain of Pro-neuregulin-1, membrane-bound isoform (Homo sapiens) (Q02297 whole entry, looked up, the tested form may be a part, canonical isoform): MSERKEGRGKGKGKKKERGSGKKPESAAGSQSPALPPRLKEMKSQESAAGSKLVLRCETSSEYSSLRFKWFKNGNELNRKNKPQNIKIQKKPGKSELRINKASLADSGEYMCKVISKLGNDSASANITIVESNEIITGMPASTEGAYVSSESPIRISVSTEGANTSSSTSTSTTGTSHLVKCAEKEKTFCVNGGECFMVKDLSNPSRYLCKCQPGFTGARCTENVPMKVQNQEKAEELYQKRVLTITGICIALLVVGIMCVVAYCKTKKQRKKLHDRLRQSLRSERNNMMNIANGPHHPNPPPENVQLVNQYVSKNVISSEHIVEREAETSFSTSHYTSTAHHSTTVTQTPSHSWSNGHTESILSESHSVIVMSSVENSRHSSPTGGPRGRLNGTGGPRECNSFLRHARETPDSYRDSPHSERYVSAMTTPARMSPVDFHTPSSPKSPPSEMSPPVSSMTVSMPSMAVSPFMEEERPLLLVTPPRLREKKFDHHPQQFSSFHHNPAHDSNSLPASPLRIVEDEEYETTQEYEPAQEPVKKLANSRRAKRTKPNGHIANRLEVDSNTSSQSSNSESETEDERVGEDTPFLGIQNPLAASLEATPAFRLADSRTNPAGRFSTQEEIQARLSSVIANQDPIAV
# Chain of Neurogenic locus notch homolog protein 2 (Homo sapiens) (Q04721 whole entry, looked up, canonical isoform): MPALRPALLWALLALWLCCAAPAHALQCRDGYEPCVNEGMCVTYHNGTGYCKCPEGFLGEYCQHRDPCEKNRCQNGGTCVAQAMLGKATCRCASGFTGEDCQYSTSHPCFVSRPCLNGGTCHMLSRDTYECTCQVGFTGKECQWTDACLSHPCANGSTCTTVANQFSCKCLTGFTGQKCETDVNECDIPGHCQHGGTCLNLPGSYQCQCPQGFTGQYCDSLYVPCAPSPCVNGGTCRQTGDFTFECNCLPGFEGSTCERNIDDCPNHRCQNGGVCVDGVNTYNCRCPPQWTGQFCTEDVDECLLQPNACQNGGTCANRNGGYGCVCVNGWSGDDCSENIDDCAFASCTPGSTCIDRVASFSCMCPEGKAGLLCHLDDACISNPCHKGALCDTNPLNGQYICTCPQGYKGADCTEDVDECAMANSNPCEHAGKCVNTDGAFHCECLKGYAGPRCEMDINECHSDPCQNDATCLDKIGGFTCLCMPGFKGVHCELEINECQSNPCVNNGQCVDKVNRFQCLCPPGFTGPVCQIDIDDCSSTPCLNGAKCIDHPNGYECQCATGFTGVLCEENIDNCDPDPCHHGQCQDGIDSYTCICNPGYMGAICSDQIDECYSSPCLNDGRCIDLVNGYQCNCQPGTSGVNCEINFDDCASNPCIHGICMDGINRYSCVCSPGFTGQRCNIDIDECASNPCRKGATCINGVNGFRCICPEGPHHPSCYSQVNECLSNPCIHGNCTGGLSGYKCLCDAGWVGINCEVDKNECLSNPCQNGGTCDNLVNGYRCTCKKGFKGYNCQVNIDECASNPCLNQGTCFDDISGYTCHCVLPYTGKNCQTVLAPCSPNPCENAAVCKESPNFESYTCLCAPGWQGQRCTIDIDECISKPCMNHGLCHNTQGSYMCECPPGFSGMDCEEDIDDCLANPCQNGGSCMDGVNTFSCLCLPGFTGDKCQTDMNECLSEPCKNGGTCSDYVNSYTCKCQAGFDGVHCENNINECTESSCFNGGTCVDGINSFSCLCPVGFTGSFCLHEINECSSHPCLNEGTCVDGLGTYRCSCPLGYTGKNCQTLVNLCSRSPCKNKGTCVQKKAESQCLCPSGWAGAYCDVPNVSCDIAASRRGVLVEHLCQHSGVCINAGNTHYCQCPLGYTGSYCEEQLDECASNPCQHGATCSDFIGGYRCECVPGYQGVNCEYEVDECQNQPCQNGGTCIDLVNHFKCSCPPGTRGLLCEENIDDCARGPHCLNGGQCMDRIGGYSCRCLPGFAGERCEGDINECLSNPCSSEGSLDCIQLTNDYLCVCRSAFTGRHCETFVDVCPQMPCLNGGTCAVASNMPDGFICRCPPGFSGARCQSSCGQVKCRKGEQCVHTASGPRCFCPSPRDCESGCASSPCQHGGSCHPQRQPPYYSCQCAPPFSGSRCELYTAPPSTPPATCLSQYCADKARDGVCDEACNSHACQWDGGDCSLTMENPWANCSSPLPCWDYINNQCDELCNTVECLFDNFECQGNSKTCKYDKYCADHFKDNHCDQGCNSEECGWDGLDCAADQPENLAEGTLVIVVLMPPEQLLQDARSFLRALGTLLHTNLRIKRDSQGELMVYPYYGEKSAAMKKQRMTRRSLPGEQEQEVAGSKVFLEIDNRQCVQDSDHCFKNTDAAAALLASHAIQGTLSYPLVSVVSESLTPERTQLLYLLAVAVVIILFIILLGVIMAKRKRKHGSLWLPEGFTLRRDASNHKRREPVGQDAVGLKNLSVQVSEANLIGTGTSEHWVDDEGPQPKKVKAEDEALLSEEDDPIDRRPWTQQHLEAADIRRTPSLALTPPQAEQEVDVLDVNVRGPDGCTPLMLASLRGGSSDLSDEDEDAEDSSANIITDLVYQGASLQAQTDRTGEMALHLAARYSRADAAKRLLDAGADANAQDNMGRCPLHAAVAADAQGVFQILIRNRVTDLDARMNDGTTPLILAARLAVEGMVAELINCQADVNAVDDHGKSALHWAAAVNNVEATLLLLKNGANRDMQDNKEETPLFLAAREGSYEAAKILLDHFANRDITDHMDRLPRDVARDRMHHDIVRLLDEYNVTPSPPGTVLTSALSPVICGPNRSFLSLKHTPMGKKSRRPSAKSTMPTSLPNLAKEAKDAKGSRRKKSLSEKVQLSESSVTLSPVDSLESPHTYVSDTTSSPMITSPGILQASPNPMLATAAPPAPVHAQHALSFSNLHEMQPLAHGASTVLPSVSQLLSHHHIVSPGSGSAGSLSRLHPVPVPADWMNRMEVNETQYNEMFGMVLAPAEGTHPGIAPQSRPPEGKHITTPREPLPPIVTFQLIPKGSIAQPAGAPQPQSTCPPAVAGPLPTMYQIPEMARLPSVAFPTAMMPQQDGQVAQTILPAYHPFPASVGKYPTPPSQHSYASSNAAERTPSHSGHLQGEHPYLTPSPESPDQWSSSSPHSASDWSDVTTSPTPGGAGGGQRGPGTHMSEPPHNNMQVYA
# Chain of Torsin-1A-interacting protein 2 (Homo sapiens) (Q8NFQ8 whole entry, looked up): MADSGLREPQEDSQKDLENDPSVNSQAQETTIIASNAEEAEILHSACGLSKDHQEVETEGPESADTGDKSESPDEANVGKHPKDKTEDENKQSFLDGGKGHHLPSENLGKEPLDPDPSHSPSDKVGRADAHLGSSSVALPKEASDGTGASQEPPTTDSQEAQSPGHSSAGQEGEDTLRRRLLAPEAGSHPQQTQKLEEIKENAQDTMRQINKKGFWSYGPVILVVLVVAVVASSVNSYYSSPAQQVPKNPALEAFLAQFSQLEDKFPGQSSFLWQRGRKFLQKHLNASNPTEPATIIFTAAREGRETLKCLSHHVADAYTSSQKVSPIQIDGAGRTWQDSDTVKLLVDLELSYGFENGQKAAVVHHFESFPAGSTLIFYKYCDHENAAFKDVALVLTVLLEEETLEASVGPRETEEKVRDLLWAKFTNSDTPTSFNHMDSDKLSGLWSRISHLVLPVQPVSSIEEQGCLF
Structure (SMILES),composite z-score [1],composite z-score [2],composite z-score [3],composite z-score [4],composite z-score [5],composite z-score [6],composite z-score [7],z-score [8],composite z-score [9],composite z-score [10],composite z-score [11],z-score [12],z-score [13],z-score [14],composite z-score [15],z-score [16],composite z-score [17],composite z-score [18],composite z-score [19],composite z-score [20]
COCCOC(=O)N1C(=O)[C@@]2(c3cc(C#CC4=CCCCC4)ccc31)[C@H](C(=O)N1CCN(c3ncccn3)CC1)[C@H]1C(=O)O[C@H](c3ccccc3)[C@H](c3ccccc3)N1[C@@H]2c1ccccc1OCCO,-0.285,0.943,0.0346,0.616,0.793,0.591,1.15,1.45 (inactive),0.636,-0.0237,1.53,1.3 (inactive),0.683 (inactive),4.42 (inactive),2.75,1.96 (inactive),-0.0687,1.14,1.04,-0.0749
COCCOC(=O)N1C(=O)[C@@]2(c3cc(C#CCCO)ccc31)[C@H](c1ccccc1OCCO)N1[C@H](c3ccccc3)[C@H](c3ccccc3)OC(=O)[C@H]1[C@@H]2C(=O)N1CCc2cc(OC)c(OC)cc2C1,0.071,0.827,0.022,1.04,1.04,1.21,1.17,-1.4 (inactive),0.505,0.0373,1.54,1.88 (inactive),0.763 (inactive),3 (inactive),2.93,1.26 (inactive),-0.0616,1.26,1.12,0.0384
CN1C(=O)[C@]2(CCC(=O)OC(C)(C)C)N=C(c3ccc(OCCCO)cc3)O[C@@H]2c2ccccc21,0.229,0.326,0.0458,0.182,0.428,1.8,1.35,0.518 (inactive),0.898,0.21,1.55,0.494 (inactive),-0.243 (inactive),0.872 (inactive),3.06,0.95 (inactive),0.0079,1.9,1.13,-0.04
CC(=O)NCCCC[C@@H]1NC(=O)[C@@H]2C[C@H](C(=O)NCCCCCC[N+](C)(C)C)[C@H](c3ccc(O)cc3)N2C1=O,0.101,0.437,-0.224,0.204,0.472,0.148,1.23,3.02 (inactive),-0.0677,0.0881,0.914,0.124 (inactive),-0.16 (inactive),0.216 (inactive),1.43,-0.453 (inactive),0.104,0.761,0.157,-0.476
CCOC(=O)C1=CC[C@@H](c2ccccc2Cl)N(S(=O)(=O)c2ccc(C)cc2)[C@H]1c1cccc(OC)c1,-0.329,0.0632,-0.0276,0.317,0.408,0.0948,0.971,-0.38 (inactive),0.289,0.0139,0.336,0.318 (inactive),0.957 (inactive),2.88 (inactive),1.84,-1.08 (inactive),-0.186,-0.0339,0.506,-0.125

# Source: PubChem BioAssay
